Data on 31 molecules can be found in the supplement of paper PMC10981050.

Structures are written as SMILES. Counter-ions that a name gives are not always drawn.

The subject of the experiment is MOLM14. Kind of experiment: cell viability relative to vehicle control; higher = less cytotoxic. As to conditions: 10 µM; SRSF2 genotype: SRSF2 wt/wt. The procedure, abridged:
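Screening covered the Selleck bioactive, kinase and epigenetic probe libraries, less identity-inconsistent compounds, on CRISPR-edited mutant clones and isogenic wild-type clones of four leukaemia lines. Cells, at 2000 per well in 50 µL medium, received a single 10 µM acoustically dispensed dose. After 48 h the supernatant was removed and CellTiter-Glo luminescence was read. Viability was analysed in Genedata Screener as percent of the on-plate vehicle control.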
As usually defined, the cell viability is a read-out of living cells in per cent, often relative to untreated cells. `CC(C)Cc1ccc(C(C)C(=O)O)cc1` (stereo unspecified) [Ibuprofen (Advil)]: the cell viability was 101%.
On to `COCCOc1cnc2ccn([C@H](C)c3nnc4c(F)cc(-c5cnn(C)c5)cn34)c(=O)c2c1`, for which the cell viability amounted to 93.5%.
On to `CC(=O)O[C@H]1C(=O)[C@@]2(C)[C@H]([C@H](OC(=O)c3ccccc3)[C@]3(O)C[C@H](OC(=O)[C@H](O)[C@@H](NC(=O)c4ccccc4)c4ccccc4)C(C)=C1C3(C)C)[C@]1(OC(C)=O)CO[C@@H]1C[C@@H]2O` [Paclitaxel (Taxol)], for which the cell viability was 2.55%.
As for `O=C[C@H](O)[C@H]1OC(=O)[C@@H](O)[C@H]1O` [D-Glucurone], the cell viability was 88.3%.
`CC(Oc1cc(-c2cnn(C3CCNCC3)c2)cnc1N)c1c(Cl)ccc(F)c1Cl` [(S)-crizotinib]: the cell viability was found to be 86.2%.
In the case of `CCS(=O)(=O)N1CCC([C@@H](C)n2c(C)c(C(=O)NCc3c(OC)cc(C)[nH]c3=O)c3ccccc32)CC1`, the cell viability worked out at 99%.
On to `C#Cc1cccc(Nc2ncnc3cc4c(cc23)OCCOCCOCCO4)c1` [Icotinib], for which the cell viability was 98.4%.
The result for `COc1cc(Nc2c(C#N)cnc3cc(OCCCN4CCN(C)CC4)c(OC)cc23)c(Cl)cc1Cl` [Bosutinib (SKI-606)] reads 11.1%.
In the case of `COC(=O)N[C@H](C(=O)N1CC2(CC2)C[C@H]1c1nc(-c2ccc3c(c2)C(F)(F)c2cc(-c4ccc5[nH]c([C@@H]6[C@H]7CC[C@H](C7)N6C(=O)[C@@H](NC(=O)OC)C(C)C)nc5c4)ccc2-3)c[nH]1)C(C)C` [Ledipasvir (GS5885)], the cell viability amounted to 84.3%.
With `Clc1ccc(CSC(Cn2ccnc2)c2ccc(Cl)cc2Cl)cc1` (stereo unspecified) [Sulconazole Nitrate], the cell viability came to 44.8%.
Regarding `COc1ccc2c(c1)c(CC(=O)OCC(=O)O)c(C)n2C(=O)c1ccc(Cl)cc1` [Acemetacin (Emflex)], the cell viability was 98.6%.
As for `CC(C)(O)C1CCC(C)(C2C(O)CC3(C)C4CC(O)C5C(C)(C)C(O)CCC56CC46CCC23C)O1` (stereo unspecified) [Cyclogalegenol], the cell viability stood at 95.7%.
As to `Cc1cc(Cn2cnc3c2CC(C(=O)O)N(C(=O)C(c2ccccc2)c2ccccc2)C3)ccc1N(C)C` (stereo unspecified), the cell viability came out at 97.2%.
On to `CC[C@H](NC(=O)[C@H](C)NC)C(=O)N1C[C@@H](O)C[C@H]1Cc1c(-c2[nH]c3cc(F)ccc3c2C[C@@H]2C[C@H](O)CN2C(=O)[C@H](CC)NC(=O)[C@H](C)NC)[nH]c2cc(F)ccc12`, for which the cell viability was 65.4%.
For `NCCCCCC(=O)O`, the cell viability turned out to be 105%.
Turning to `Cc1ccc(NC(=S)NNc2c([N+](=O)[O-])cc(C(F)(F)F)cc2[N+](=O)[O-])cc1Cl`, the cell viability is 84.6%.
`CCCCCCCCCC(C)=O` [Methylnonylketone]: the cell viability is 99.7%.
The result for `CC(C)n1nccc1-c1ncccc1COc1cccc(O)c1C=O` [Voxelotor(GBT440, GTx011)] reads 94%; that for `O=c1cc(CN2CCOCC2)occ1OCCCCCSc1ccnc2cc(C(F)(F)F)ccc12`, 68.5%; that for `CCCOC(=O)c1cc(O)c(O)c(O)c1` [Propyl gallate], 106%.
The result for `Cn1c2ccccc2c2c3c(c4c5ccccc5n(CCC#N)c4c21)CNC3=O` reads 36.8%; that for `CC(C)c1ccccc1Cc1cc(C(=O)Nc2ccc(S(=O)(=O)c3ccccc3C(C)(C)C)cc2)c(O)c(O)c1O`, 1.48%.
Turning to `COc1ccc2cc1Oc1ccc(cc1)C[C@H]1c3cc(c(OC)cc3CCN1C)Oc1c(O)c(OC)cc3c1[C@H](C2)N(C)CC3` [Fangchinoline], the cell viability was 0.53%.
The result for `CC(C)C(=O)Oc1ccc(CO)cc1[C@H](CCN(C(C)C)C(C)C)c1ccccc1` [Fesoterodine Fumarate] reads 104%; that for `COc1ccc2c(c1)c(CC(=O)O)c(C)n2C(=O)c1ccc(Cl)cc1` [Indometacin Sodium], 101%.
For the molecule `Nc1cccc(S(=O)(=O)N2CCCN(S(=O)(=O)c3ccc4c(c3)OCCO4)CC2)c1`, the cell viability came to 97.7%.
As to `Cc1cc(-c2ncc(CC(=O)Nc3ccc(-c4cnccn4)cn3)cc2C)ccn1`, the cell viability stood at 51.1%.
Next, `CC(C)(O)C1CCC(C)(C2C(O)CC3(C)C4CC(OC5OC(CO)C(O)C(O)C5O)C5C(C)(C)C(OC6OCC(O)C(O)C6O)CCC56CC46CCC23C)O1` (stereo unspecified) [Astragaloside A]: 107%; `O=c1[nH]cnc2c1ncn2[C@H]1C[C@H](O)[C@@H](CO)O1` [2'-Deoxyinosine]: 118%.
Regarding `CCN(CC)C(=O)C1(c2ccccc2)CC1CN` (stereo unspecified) [Milnacipran HCl], the cell viability worked out at 105%.
On to `Clc1ccc(COC(Cn2ccnc2)c2ccc(Cl)cc2Cl)cc1` (stereo unspecified) [Econazole nitrate (Spectazole)], for which the cell viability came out at 73%.
